MEKK2wt PB1 HTS – modulators of MEK5 binding to wildtype MEKK2, primary screen, biochemical, multiplex bead flow cytometry, Alexa488-MEK5; Alexa488-MEK5 binding to MEKK2 WT; actives lie on both sides; 290,000 tested, 1.1% active; binding response (% of control), % at 10 µM; in the data active = binding response below about 67% or above about 130%
CRFR2-BP antag – antagonists of CRF-BP/CRF-R2 complex, primary screen, cell-based, HEK293, calcium dye fluorescence, uHTS; CRF-induced calcium fluorescence; inhibition, % at 11.8 µM; 350,000 tested, 0.59% active; AID 588475, 2011;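 active = inhibition of the ligand-induced calcium signal above about 50% at the single tested concentration, limit read from the data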
MEKK3 PB1 HTS – modulators of MEKK3-MEK5 PB1 binding, primary screen, biochemical, wildtype MEKK3, multiplex bead flow cytometry, Alexa488-MEK5 | Mitogen-activated protein kinase kinase kinase 3 (Homo sapiens), Q99759 | bead-based flow cytometry, Alexa488-MEK5 binding to MEKK3; actives lie on both sides; 0 = blocked by unlabeled MEK5, 100 = vehicle | binding response (% of control), % at 10 µM | 290,000 tested, 1.4% active;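 active = binding response more than 3 SD above or below the average of its plate-row segment, actives on both sides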;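 note: Alexa488 bead fluorescence after subtracting the streptavidin-only scavenger bead signal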
ABCB6 inh 2 – ABCB6 transporter inhibitors, primary screen, K562-ABCB6 cells, flow cytometry, MLPCN library | fluorescence ratio to DMSO, % at 10 µM | AID 602162, 2011 | K562-ABCB6 porphyrin accumulation, 1 h; active compounds read low | ATP-binding cassette sub-family B member 6 (Homo sapiens), Q9NP58 | 360,000 tested, 0.19% active;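 active = fluorescence ratio to DMSO below 75%, the collection mean minus 3 SD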;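 note: signal is porphyrin accumulated inside mitochondria; 100% equals median channel fluorescence of DMSO control wells; lower ratio means ABCB6 inhibition with less porphyrin fluorescence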
CRFBP-R2 agonist – agonists of CRF-BP/CRF-R2 complex, primary screen, cell-based, HEK293, calcium dye fluorescence, uHTS | activation, % at 13.2 µM | calcium dye fluorescence (FLIPR); percent of saturating CRF peptide response | 350,000 tested, 0.46% active;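 active = activation of at least 50%, plus an integration ratio under a set limit after plate pattern correction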;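 note: plate controls were neutral control wells without compound for no effect and CRF at EC100 for full effect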
MEKK2 mut-MEK5 – MEK5 binding signal on mutant MEKK2 PB1, primary screen, biochemical, multiplex bead flow cytometry, Alexa488-MEK5; Alexa488-MEK5 binding to MEKK2 mutant; percent response, % at 10 µM; 290,000 tested, 0.35% active; in the data active = percent response above about 24%, passing the limit was not always enough
MEKK2wt confirm – modulators of MEK5 binding to wildtype MEKK2, confirmation, biochemical, single concentration, multiplex bead flow cytometry. Alexa488-MEK5 binding to MEKK2 WT; actives lie on both sides. shares compounds with MEKK3 PB1 HTS. 5,900 tested, 2.4% active. binding response (% of control), % at 10 µM; in the data active = binding response below about 16% or above about 210%; inactive = in between
MEKK2mut confirm – mutant MEKK2 PB1-MEK5 binding signal retest – biochemical, single concentration, multiplex bead flow cytometry, confirmation | shares compounds with MEKK3 PB1 HTS | Alexa488-MEK5 binding to MEKK2 mutant | percent response, % at 10 µM | 5,900 tested, 2% active | AID 1893, 2009; in the data active = percent response mostly above about 71%, no sharp cut-off; inactive = mostly below about 38%;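 note: higher means compound restores mutant binding toward wildtype level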
MEKK3-MEK5 inh – MEKK3 wild-type PB1 binding to MEK5, inhibitors, confirmation, biochemical, bead multiplex flow cytometry, single concentration, wildtype; binding response (% of control), % at 10 µM; shares compounds with MEKK3 PB1 HTS; Alexa488-MEK5 binding to MEKK3; active compounds read low; 5,900 tested, 1.8% active;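 active = binding response below 72% of control, or above a set upper limit, though filed actives all read lower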;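 note: 100% = DMSO only wells and 0% = binding blocked by excess unlabeled MEK5; lower values mean stronger disruption of MEK5 binding to MEKK3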
Active calls of the source: *; nt = no result given; [ ] = dose if it differs, or a comment. Hits are enriched below; roughly 2.9% of the tested compounds scored in any of these assays.

SMILES	MEKK2wt PB1 HTS	CRFR2-BP antag	MEKK3 PB1 HTS	ABCB6 inh 2	CRFBP-R2 agonist	MEKK2 mut-MEK5	MEKK2wt confirm	MEKK2mut confirm	MEKK3-MEK5 inh
CCOC(=O)c1c(NC(=O)c2cccs2)sc2c1CCCC2	-1.0*[inhibitor]	4	1.0*[inhibitor]	98	0	-9	98	6	98
Cc1ccc(NC(=O)CCNC(=O)c2ccccc2)cc1F	93	4	101	99	1	2	nt	nt	nt
COc1ccccc1C(=O)NC(=O)COC(=O)C1(C)CC1(Cl)Cl (stereo not given)	nt	-2	nt	97	1	nt	nt	nt	nt
c1csc(C2Nc3ccccc3-c3nc4ccccc4n32)c1 (stereo not given)	106	-14	132*	105	0	1	107	9	100
COc1cc(/C=N/Nc2ccc(Cl)cc2)ccc1OC(=O)c1cccs1	89	17	46*[inhibitor]	92	-1	-2	95	-6	95
CC(Oc1ccc2ccc(=O)oc2c1)C(=O)NC(Cc1c[nH]c2ccc(O)cc12)C(=O)O (stereo not given)	102	0	99	99	-1	3	nt	nt	nt
COc1ccc(CC(=O)OCC(=O)c2c[nH]c3ccccc23)cc1	nt	8	nt	92	1	nt	nt	nt	nt
Nc1c(N(CCC2=CCCCC2)C(=O)c2ccco2)c(=O)[nH]c(=O)n1Cc1ccccc1	nt	-11	nt	95	0	nt	nt	nt	nt
Cc1ccc(NC(=O)CSc2ccc(-c3ccc4c(c3)OCO4)nn2)cc1F	101	26	132*	96	2	0	107	10	109
Cn1nnnc1SCC(=O)N1CCCc2ccccc21	107	-38	98	93	5	3	nt	nt	nt
C#CCOCCOCCOCCNc1nc(N2CCN(C(=O)[C@H]([C@@H](C)CC)n3cc(CCCN=C(N)N)nn3)CC2)nc(N2CCN(C(=O)[C@H](CCCCN)n3cc(CCCC)nn3)CC2)n1	172*	0	106	103	-1	21	174	31	102
COc1ccc(C(=O)Nc2ccc3nc(N4CCN(C)CC4)cc(C)c3c2)c(OC)c1	156*	0	106	96	-1	24*	142	34	108
COc1ccc2nc(SC(C)C(=O)NC3CCCC3)[nH]c2c1 (stereo not given)	nt	13	nt	93	-1	nt	nt	nt	nt
Cn1c(=O)cc(OCC(=O)NCc2cccnc2)c2ccccc21	93	6	97	104	2	-1	nt	nt	nt
CN(C)CCCN(C(=O)CCc1ccccc1)c1nc2ccc(Cl)cc2s1	164*	-65	114	109	34	43	184	51	111
O=C(NC(=S)Nc1ccc(CN2CCCCC2)cc1)c1cccc(OCc2ccccc2)c1	220*	-13	113	104	5	63*	173	25	104
Cc1cc(N/N=C/c2ccc(O)cc2)c2cccc(C)c2n1	209*	14	110	98	-4	29*	134	21	107
Cc1noc(C)c1-c1ccc(C(=O)N2CCN(C)CC2)c2occc12	nt	nt	nt	95	nt	nt	nt	nt	nt
C#CCOCCOCCOCCNc1nc(N2CCN(C(=O)[C@H](CCCCN)n3cc([C@@H](N)CC(C)C)nn3)CC2)nc(N2CCN(C(=O)[C@H](CCCCN)n3cc([C@@H](N)CC(C)C)nn3)CC2)n1	136*	-1	96	99	0	23	125	12	98
